Data on 26 molecules can be found in PubChem BioAssay (NCATS).

Assay [1] can be described thus: Primary qHTS for small molecule stabilizers of the endoplasmic reticulum resident proteome: Secreted ER Calcium Modulated Protein (SERCaMP) assay (AID 1508630). The procedure, abridged: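 The SH-SY5Y reporter protocol was run at 3 concentrations up to 38.3 uM (primary) or 11 concentrations (follow-up): 16 h compound, 100 nM thapsigargin for 4 h, then extracellular luciferase luminescence.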

Assay [2] can be described thus: A High-Content qHTS Against Drug Library for the Identification of Small Molecules that Inhibit DYT1 Early Onset Primary Dystonia-Associated Cell Pathology (AID 1645839; calls by dose curve; note: potency is the fitted concentration of half-maximal effect). The procedure, abridged:
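Cells were seeded and left for 24 h, then dosed with compound alongside tetracycline induction of mutant EGFP-TorsinA. They were incubated for 48 h, fixed in 4% paraformaldehyde, permeabilized and imaged for mislocalization (%pathology) and cell count.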
In general terms: qHTS replaces the single test concentration by a dilution series.

Assay [3] addresses Cytochrome P450 2C9 (Homo sapiens) (UniProt P11712). In words: Cytochrome P450 family 2 subfamily C member 9 (CYP2C9) small molecule antagonists: luciferase biochemical (cell-free) qHTS assay (AID 1645842; active = well fitted curve in the direction sought with a large enough effect in the repeat runs; an effect the other way counts as inactive or inconclusive; note: nearly all actives have a fitted effect of over 55% in size; note: potency is the fitted concentration of half-maximal effect). The procedure, abridged:
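P450-Glo CYP2C9 system: proluciferin substrate with enzyme in mix containing 0.4% BSA, 10 min at room temperature, then NADPH regeneration solution added and incubated 1 h at 37C. Detection reagent stopped reaction; luminescence read after 20 min as RLU.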

Assay [4] can be described thus: Primary qHTS for inhibitors of nuclear receptor binding SET domain protein 2 (NSD2) in an isogenic RCH-ACV NSD2 p.E1099K mutant (9B) (AID 1645876). Note: nearly all actives have a fitted effect of over 70% in size.
Assay [5] in a line: Primary qHTS for inhibitors of nuclear receptor binding SET domain protein 2 (NSD2) in an RCH-ACV wild type WT cells (2C) (AID 1645877). Note: nearly all actives have a fitted effect of over 70% in size. Note: potency is the fitted concentration of half-maximal effect.
For assay [6], the target named is Cytochrome P450 2D6 (Homo sapiens) (UniProt P10635). The assay is described as follows: Cytochrome P450 family 2 subfamily D member 6 (CYP2D6) small molecule antagonists: luciferase biochemical (cell-free) qHTS assay (AID 1645840; active = well fitted curve in the direction sought with a large enough effect in the repeat runs; an effect the other way counts as inactive or inconclusive; note: nearly all actives have a fitted effect of over 55% in size; note: potency is the fitted concentration of half-maximal effect). In short, it runs like this:
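P450-Glo CYP2D6 system: proluciferin substrate converted by enzyme to luciferin, read by luminescence proportional to activity. Enzyme-substrate mix with compound 10 min at room temperature, then NADPH regeneration 1 h before detection reagent.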

Assay [7] can be described thus: NCATS anti-infectives library activity on HEK293 viability as a counter-qHTS vs the C. elegans viability qHTS (AID 1745854). In short, it runs like this: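 Cytotoxicity counter-screen to a worm viability qHTS: CellTiter-Glo luminescence read 10 min after reagent addition. Compounds (final up to 41.7 uM, a 1:5 dilution series) incubated 24 hr at 37C with 1,500 HEK293 cells per well; digitonin control.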

For assay [8], the target named is N-terminal Xaa-Pro-Lys N-methyltransferase 1 (Homo sapiens) (UniProt Q9BV86). The assay is described as follows: Confirmatory qHTS for Inhibitors of N-terminal methyltransferase 1 (NTMT1): MTaseGlo Assay (AID 1645874). Note: potency is the fitted concentration of half-maximal effect; nearly all actives have a fitted effect of over 65% in size. In short, it runs like this:
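SPKRIA peptide at 1 uM was methylated by 125 nM NTMT1 using 100 uM SAM over 30 min at room temperature, following a 15 min compound preincubation. Product SAH was detected luminescently.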

The target in assay [9] is Cytochrome P450 3A4 (Homo sapiens) (UniProt P08684). The assay is described as follows: Cytochrome P450 family 3 subfamily A member 4 (CYP3A4) small molecule antagonists: luciferase qHTS assay (AID 1645841; active = well fitted curve in the direction sought with a large enough effect in the repeat runs; an effect the other way counts as inactive or inconclusive; note: nearly all actives have a fitted effect of over 45% in size). The procedure, abridged:
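P450-Glo CYP3A4 enzyme with proluciferin substrate preincubated 10 min with compound at room temperature, then NADPH regeneration 1 h. Luciferin detection reagent added for 20 min; luminescence recorded. Ketoconazole positive control.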

The target in assay [10] is Rap guanine nucleotide exchange factor 3 (Homo sapiens) (UniProt O95398). In words: Confirmatory qHTS for antagonist of cAMP-regulated guanine nucleotide exchange factor 3 (EPAC1) (AID 1645880). Note: nearly all actives have a fitted effect of over 55% in size. In short, it runs like this:
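Released BODIPY-GDP fluoresces less than Rap1-bound BODIPY-GDP; the signal is followed at 480/540 nm at 5-min intervals over 30 min, after 5 min at room temperature. Reactions contain 100 nM EPAC1, 250 nM RAP1B-BODIPY-GDP and 50 uM GDP; results are normalized to ATA and DMSO.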

The target is the same in assay [11]. In words: Confirmatory qHTS for agonist of cAMP-regulated guanine nucleotide exchange factor 3 (EPAC1) (AID 1645881).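 Note: EPAC1 catalysed release of BODIPY-GDP from Rap1B seen as fluorescence loss; nearly all actives have a fitted effect of over 75% in size.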
Assay [12] addresses Rap guanine nucleotide exchange factor 4 (Homo sapiens) (UniProt Q8WZA2). The assay is described as follows: Confirmatory qHTS for agonist of cAMP-regulated guanine nucleotide exchange factor 4 (EPAC2) (AID 1645884). Note: nearly all actives have a fitted effect of over 65% in size.
The target is the same in assay [13]. In words: Confirmatory qHTS for antagonist of cAMP-regulated guanine nucleotide exchange factor 4 (EPAC2) (AID 1645885). Note: nearly all actives have a fitted effect of over 25% in size. Note: potency is the fitted concentration of half-maximal effect.
Assay [14] has as its target Rap guanine nucleotide exchange factor 3 (Homo sapiens) (UniProt O95398). In words: Counterscreen qHTS for antagonist of cAMP-regulated guanine nucleotide exchange factor 3 (EPAC1) (AID 1645888). In short, it runs like this: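 Rap1B–BODIPY-GDP (250 nM) with 50 uM GDP; compounds pin-transferred to 9.74 nM–152 uM final (activator) or from 7.32 nM upwards (inhibitor). Fluorescence Ex/Em 480/540 nm read at 5 and 30 min, then after adding cAMP or buffer, at room temperature.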
(A counterscreen serves to expose hits that act by an unwanted route or on another target.)

Assay [15] in a line: Viability counterscreen for antagonist of constitutive androstane receptor (CAR) against the NCATS DSHEA and TCM libraries (AID 1794837).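 Note: compound exposure lasted 24 h before viability reading.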 In short, it runs like this: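 Counterscreen performed in a 1536-well qHTS format using HepG2-CYP2B6-hCAR cells; samples titrated in the presence of 48 uM CITCO, with viability measured fluorometrically (405/540 nm) after 24 h.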
A short description of assay [16]: Viability counterscreen for agonist of constitutive androstane receptor (CAR) against the NCATS DSHEA and TCM libraries (AID 1794838). The procedure, abridged: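 Multiplexed counterscreen: after 24 h compound exposure with 0.75 uM PK11195, HepG2-CYP2B6-hCAR viability was quantified fluorimetrically (CellTiter-Fluor, 405/540 nm) prior to the ONE-Glo luciferase read.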

Assay [17] deals with Nuclear receptor subfamily 1 group I member 3 (Homo sapiens) (UniProt Q14994). In words: Primary qHTS for agonist of constitutive androstane receptor (CAR) against the NCATS DSHEA and TCM libraries (AID 1794839).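 Note: HepG2 cells expressing human CAR with a CYP2B6 reporter plus PK11195 antagonist; luciferase reporter luminescence read with ONE-Glo.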 In short, it runs like this:
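Concentration–response screen in HepG2-CYP2B6-hCAR cells under 0.75 µM PK11195; 24 h exposure; luminescent reporter signal with multiplexed fluorescent viability.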

A short description of assay [18]: HepG2 viability counterscreen (readout 2: ATP content) against the NCATS DSHEA and TCM libraries (AID 1794840).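 Note: HepG2 cells exposed to substances for about 24 h.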 In short, it runs like this: (§1)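 After HepG2 cells attach for ~4 h, substances are added and incubated ~24 h at 37C, 5% CO2. GF-AFC fluorescence then CellTiter-Glo luminescence give protease and ATP readouts.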
Assay [19] is described as follows: HepG2 viability counterscreen (readout 1: protease activity) against the NCATS DSHEA and TCM libraries (AID 1794841).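 Note: cells exposed to compounds for about 24 h before the protease read.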 The procedure, abridged: as §1

Results filed as inconclusive are left out. Where a structure was tested more than once in an assay, its records may differ in their call. Active and inactive are the calls of the source. Unless noted, calls come from the whole dose curve; as a rule, active = well fitted curve in the direction sought with a large enough effect; inconclusive = small, poorly fitted or top-dose-only effect, or another doubt; inactive = no such curve, though single readings can be large; an effect the other way counts as inactive or inconclusive.

Chain of Cytochrome P450 2D6 (Homo sapiens) (P10635 whole entry, looked up): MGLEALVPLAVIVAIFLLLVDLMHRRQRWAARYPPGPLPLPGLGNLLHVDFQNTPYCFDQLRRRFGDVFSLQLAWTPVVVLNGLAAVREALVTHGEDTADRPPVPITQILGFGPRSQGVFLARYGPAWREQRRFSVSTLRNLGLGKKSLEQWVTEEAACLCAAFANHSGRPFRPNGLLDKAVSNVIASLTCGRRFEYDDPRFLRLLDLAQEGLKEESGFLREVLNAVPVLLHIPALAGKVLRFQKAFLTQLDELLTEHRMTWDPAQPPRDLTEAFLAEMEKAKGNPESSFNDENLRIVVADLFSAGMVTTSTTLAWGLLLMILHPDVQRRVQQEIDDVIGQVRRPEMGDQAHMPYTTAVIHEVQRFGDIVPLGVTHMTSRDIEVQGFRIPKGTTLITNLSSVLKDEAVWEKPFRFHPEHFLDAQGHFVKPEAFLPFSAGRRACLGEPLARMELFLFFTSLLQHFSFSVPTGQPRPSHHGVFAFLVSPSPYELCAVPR
Chain of Rap guanine nucleotide exchange factor 4 (Homo sapiens) (Q8WZA2 whole entry, looked up): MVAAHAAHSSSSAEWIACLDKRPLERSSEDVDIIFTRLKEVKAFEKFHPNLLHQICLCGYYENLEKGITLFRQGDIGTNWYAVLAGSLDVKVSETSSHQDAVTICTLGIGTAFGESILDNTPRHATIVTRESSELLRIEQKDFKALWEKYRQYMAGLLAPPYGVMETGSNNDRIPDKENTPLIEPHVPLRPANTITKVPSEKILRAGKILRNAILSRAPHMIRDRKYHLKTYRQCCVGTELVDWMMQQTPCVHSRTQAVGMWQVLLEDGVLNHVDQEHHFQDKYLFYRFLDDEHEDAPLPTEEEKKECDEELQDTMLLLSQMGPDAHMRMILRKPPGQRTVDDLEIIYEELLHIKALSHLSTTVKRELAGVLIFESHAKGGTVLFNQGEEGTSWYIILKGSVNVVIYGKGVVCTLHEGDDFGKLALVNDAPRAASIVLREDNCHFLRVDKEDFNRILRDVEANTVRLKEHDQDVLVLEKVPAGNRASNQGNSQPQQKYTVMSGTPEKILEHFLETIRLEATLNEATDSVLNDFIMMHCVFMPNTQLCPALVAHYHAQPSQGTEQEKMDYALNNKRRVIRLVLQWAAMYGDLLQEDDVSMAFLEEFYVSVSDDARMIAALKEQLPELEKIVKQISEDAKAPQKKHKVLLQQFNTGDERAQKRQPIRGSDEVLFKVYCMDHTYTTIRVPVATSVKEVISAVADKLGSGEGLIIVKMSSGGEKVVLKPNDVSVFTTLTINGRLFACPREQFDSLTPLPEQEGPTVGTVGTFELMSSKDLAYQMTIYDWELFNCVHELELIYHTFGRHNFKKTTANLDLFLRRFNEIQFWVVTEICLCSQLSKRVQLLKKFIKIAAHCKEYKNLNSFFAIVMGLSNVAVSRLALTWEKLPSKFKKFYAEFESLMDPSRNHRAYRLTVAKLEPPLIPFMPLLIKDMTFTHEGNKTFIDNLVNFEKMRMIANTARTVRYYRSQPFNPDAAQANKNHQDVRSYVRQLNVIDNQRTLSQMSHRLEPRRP
Chain of Cytochrome P450 3A4 (Homo sapiens) (P08684 whole entry, looked up): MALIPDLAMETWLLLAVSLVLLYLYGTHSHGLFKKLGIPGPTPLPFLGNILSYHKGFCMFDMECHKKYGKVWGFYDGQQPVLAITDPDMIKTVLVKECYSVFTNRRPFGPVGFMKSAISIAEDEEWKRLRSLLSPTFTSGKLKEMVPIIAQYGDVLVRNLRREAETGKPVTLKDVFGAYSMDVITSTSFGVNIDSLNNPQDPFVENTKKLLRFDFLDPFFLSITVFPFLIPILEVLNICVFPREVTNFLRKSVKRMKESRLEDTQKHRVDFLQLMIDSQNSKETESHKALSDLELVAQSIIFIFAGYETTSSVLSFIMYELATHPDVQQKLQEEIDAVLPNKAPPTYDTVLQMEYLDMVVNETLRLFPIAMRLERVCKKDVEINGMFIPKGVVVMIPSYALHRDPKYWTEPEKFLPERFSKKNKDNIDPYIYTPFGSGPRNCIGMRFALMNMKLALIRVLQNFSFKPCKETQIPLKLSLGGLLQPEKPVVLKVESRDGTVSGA
Chain of Cytochrome P450 2C9 (Homo sapiens) (P11712 whole entry, looked up): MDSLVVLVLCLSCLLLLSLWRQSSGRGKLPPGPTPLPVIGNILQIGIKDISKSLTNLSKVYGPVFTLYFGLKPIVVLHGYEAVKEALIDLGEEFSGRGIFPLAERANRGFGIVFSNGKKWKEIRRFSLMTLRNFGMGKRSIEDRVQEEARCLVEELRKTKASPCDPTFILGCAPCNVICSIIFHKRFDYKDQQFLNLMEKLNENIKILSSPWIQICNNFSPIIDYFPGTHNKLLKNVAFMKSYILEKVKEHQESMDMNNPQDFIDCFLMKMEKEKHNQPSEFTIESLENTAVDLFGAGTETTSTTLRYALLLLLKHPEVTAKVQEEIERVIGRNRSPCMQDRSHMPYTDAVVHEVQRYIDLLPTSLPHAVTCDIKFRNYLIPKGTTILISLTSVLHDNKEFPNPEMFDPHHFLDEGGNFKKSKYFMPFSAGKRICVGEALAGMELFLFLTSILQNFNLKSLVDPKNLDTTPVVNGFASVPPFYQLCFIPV
Chain of Rap guanine nucleotide exchange factor 3 (Homo sapiens) (O95398 whole entry, looked up): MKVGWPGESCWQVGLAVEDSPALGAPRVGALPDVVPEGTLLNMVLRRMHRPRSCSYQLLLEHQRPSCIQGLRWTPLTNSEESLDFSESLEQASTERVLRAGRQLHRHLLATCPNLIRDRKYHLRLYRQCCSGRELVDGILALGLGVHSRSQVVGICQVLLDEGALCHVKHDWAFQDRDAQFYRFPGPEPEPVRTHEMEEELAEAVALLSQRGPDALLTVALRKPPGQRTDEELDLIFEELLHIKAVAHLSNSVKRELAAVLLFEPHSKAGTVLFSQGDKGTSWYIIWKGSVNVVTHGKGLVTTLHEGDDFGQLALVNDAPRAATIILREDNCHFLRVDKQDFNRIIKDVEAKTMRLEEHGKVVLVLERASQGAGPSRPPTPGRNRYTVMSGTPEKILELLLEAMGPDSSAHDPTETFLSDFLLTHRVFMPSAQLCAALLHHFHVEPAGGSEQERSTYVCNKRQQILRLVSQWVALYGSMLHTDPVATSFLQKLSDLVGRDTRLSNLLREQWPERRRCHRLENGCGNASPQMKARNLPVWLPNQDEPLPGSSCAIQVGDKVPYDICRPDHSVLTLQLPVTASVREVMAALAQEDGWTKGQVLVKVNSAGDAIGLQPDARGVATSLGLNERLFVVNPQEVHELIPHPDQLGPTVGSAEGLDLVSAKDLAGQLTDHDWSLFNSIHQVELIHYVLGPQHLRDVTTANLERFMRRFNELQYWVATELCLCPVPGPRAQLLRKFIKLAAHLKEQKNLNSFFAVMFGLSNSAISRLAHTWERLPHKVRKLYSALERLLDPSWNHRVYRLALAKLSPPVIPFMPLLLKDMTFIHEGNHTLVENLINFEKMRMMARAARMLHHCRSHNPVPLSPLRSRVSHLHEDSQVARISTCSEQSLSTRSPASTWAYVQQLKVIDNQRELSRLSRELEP
Chain of N-terminal Xaa-Pro-Lys N-methyltransferase 1 (Homo sapiens) (Q9BV86 whole entry, looked up): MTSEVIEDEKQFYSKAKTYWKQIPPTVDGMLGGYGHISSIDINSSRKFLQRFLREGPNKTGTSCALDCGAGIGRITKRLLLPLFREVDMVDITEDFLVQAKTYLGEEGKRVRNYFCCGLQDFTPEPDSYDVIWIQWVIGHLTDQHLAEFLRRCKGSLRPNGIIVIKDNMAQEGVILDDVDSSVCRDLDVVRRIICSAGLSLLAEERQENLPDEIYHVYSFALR
Chain of Nuclear receptor subfamily 1 group I member 3 (Homo sapiens) (Q14994 whole entry, looked up): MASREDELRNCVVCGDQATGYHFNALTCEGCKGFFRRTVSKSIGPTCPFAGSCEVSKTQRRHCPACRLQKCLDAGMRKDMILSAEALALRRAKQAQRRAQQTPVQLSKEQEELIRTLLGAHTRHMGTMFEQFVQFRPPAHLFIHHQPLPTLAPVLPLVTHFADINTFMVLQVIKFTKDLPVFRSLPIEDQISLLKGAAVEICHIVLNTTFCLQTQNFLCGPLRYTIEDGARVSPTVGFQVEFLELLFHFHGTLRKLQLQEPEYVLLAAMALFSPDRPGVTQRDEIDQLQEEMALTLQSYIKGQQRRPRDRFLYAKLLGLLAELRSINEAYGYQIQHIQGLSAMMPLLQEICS

Turning to `C/C(=C(\CCO)SS/C(CCO)=C(\C)N(C=O)Cc1cnc(C)nc1N)N(C=O)Cc1cnc(C)nc1N`, in assay [1], the outcome was inactive. The Potency result in [2], in assay [3], in assay [4] and in [5] was “inactive” throughout.

As to `CCCCCCCC(=O)OCC(O)CO` (stereo unspecified), in [1], the outcome was inactive. In addition, the Potency entry in assay [2], in assay [6], in assay [4] and in assay [5] was “inactive” each time.

For `CC(=O)NCc1c(I)c(NC(C)=O)c(I)c(C(=O)O)c1I`, in assay [1], the outcome was inactive. The Potency entry in assay [2], in assay [3], in [4] and in [5] was “inactive” throughout.

Turning to `CC1CC(OC(=O)c2ccccc2O)CC(C)(C)C1` (stereo unspecified), in assay [1], the outcome was inactive. The Potency entry in assay [2], in [3], in assay [4] and in assay [5] was “inactive” in each case.

In the case of `C=CCOc1ccccc1OCC(O)CNC(C)C` (stereo unspecified), the outcome in [1] and in [7] was inactive. The Potency entry in [2] and in [3] was “inactive” each time. In assay [6], the Potency is 13.8 µM (active).

Turning to `CC(=O)[C@@]1(O)CC[C@H]2[C@@H]3C[C@H](C)C4=CC(=O)C=C[C@]4(C)[C@@]3(F)[C@@H](O)C[C@@]21C`, the result in assay [1] was inactive. For the same molecule, the Potency entry in [2] and in [4] was “inactive” each time. The Potency in [3] is 4.36 µM (active); in [5] it was 0.003 µM (active).

Turning to `O=C(NCCCN1CCOCC1)c1ccc(Cl)cc1`, in [1], the outcome was inactive. Moreover, the Potency result in assay [2], in assay [3], in assay [4] and in assay [5] was “inactive” throughout.

As for `CCCCCCCCCCCCCCCCC(C(=O)O)C(O)(CC(=O)O)C(=O)O` (stereo unspecified), the result in assay [1] was inactive. For the same molecule, the Potency in [2] is 7.94 µM (active); in [8], 17 µM (active). Besides, the Potency result in assay [3] was “inactive”.

Take `Nc1ccc(C(=O)Oc2ccccc2)c(O)c1`: in [1], the result was inactive. For the same molecule, the Potency result in assay [2], in [6], in assay [4] and in assay [5] was “inactive” throughout.

For the molecule `O=c1[nH]c(=O)c2ccccc2o1`, the result in assay [1] was inactive. The Potency result in assay [2], in assay [3], in assay [4] and in assay [5] was “inactive” each time.

Consider `CC(C)(C)C(=O)OCOC(=O)[C@@H]1N2C(=O)[C@@H](NC(=O)[C@H](N)c3ccccc3)[C@H]2SC1(C)C`, for which, in [1], the result was inactive. Further, the Potency result in [2], in assay [6], in [4] and in assay [5] was “inactive” each time.

Turning to `CCN(CC)CC1CCCCN1CC(=O)N1c2ccccc2C(=O)Nc2cccnc21` (stereo unspecified), the outcome in assay [1] and in [9] was inactive. In addition, the Potency result in assay [2] was “inactive”.

For `CC[C@]12CCCN3CCc4c(n(c5ccccc45)[C@@](O)(C(=O)OC)C1)[C@@H]32`, the result in assay [1] was inactive. The Potency entry in [2], in [3], in [4] and in assay [5] was “inactive” each time.

Consider `CCOC(=O)[C@H](CCc1ccccc1)N[C@@H](C)C(=O)N1CCC[C@H]1C(=O)O`, for which the result in assay [1] was inactive. Besides, the Potency entry in assay [2], in assay [3], in assay [4] and in assay [5] was “inactive” throughout.

In the case of `COC(=O)c1ccc(O)cc1`, the result in assay [1] was inactive. The Potency result in assay [2], in assay [3], in assay [4] and in [5] was “inactive” each time.

On to `Cc1cc(O)cc(C)c1Cl`, for which the result in assay [1] and in assay [7] was inactive. Also, the Potency entry in [2], in [6], in assay [3], in assay [4] and in assay [5] was “inactive” in each case.

Regarding `CN[C@@H]1[C@H](O)[C@H](NC)[C@H]2O[C@@]3(O)C(=O)C[C@@H](C)O[C@H]3O[C@@H]2[C@H]1O`, the result in assay [1] was inactive. Moreover, the Potency entry in [2], in assay [3], in [4] and in [5] was “inactive” throughout.

Regarding `Cc1c(C(=O)NCCO)[n+](=O)c2ccccc2n1[O-]`, the result in [1] and in assay [9] was inactive. For the same molecule, the Potency result in [2], in assay [3], in assay [4] and in assay [5] was “inactive” throughout.

As for `Cc1cc(OI)c(C(C)C)cc1-c1cc(C(C)C)c(OI)cc1C`, the result in assay [1] was inactive. The Potency entry in assay [2], in assay [4] and in assay [5] was “inactive” in each case. In addition, the Potency in assay [3] was 12.3 µM (active).

Regarding `COc1ccc(C(=O)NCc2ccc(OCCN(C)C)cc2)cc1OC`, the outcome in [1] was inactive. In addition, the Potency result in assay [2], in [3], in assay [4] and in [5] was “inactive” in each case.

`C/C=C/C(=O)N(CC)c1ccccc1C`: the molecule was classed as inactive in assay [9].

Consider `O=C(O)c1cc(=O)c2ccccc2o1`, for which, in [9], the molecule was called inactive.

Consider `COc1ccc2cc(CCC(C)=O)ccc2c1`, for which the outcome in assay [10], in assay [11], in assay [12], in assay [14] and in [7] was inactive. In addition, in [13], the Potency is 8.79 µM (active) and inactive.

As for `O=C(O)CCCc1ccccc1`, in assay [7], the outcome was inactive.

As for `CC(C)=CCC[C@@](C)(O)[C@H]1CC=C(C)CC1`, the outcome in assay [15], in assay [16], in assay [17], in assay [18] and in assay [19] was inactive.

Consider `O=C(/C=C/c1ccc(O)c(O)c1)O[C@@H]1C[C@@](OC(=O)/C=C/c2ccc(O)c(O)c2)(C(=O)O)C[C@@H](O)[C@@H]1O`, for which the molecule was classed as inactive in assay [18] and in [19].
